In the supplement of paper PMC10849652 one finds log2 fold change data, which are given here for 40 targets.

About 8,800 targets were measured; listed, in parts, are those with a hit and a random draw of the rest. About 0.5% of all pairs of compound and target were hits. A number with no mark means an inactive call.

Chain of UniProt P62256 (P62256 whole entry, looked up): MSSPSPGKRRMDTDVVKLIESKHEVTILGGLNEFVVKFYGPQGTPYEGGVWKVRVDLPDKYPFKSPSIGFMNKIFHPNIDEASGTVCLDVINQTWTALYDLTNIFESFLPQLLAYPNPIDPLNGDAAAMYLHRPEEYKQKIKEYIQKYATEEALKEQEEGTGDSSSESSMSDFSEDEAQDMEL
Chain of UniProt Q9NUY8 (Q9NUY8 whole entry, looked up): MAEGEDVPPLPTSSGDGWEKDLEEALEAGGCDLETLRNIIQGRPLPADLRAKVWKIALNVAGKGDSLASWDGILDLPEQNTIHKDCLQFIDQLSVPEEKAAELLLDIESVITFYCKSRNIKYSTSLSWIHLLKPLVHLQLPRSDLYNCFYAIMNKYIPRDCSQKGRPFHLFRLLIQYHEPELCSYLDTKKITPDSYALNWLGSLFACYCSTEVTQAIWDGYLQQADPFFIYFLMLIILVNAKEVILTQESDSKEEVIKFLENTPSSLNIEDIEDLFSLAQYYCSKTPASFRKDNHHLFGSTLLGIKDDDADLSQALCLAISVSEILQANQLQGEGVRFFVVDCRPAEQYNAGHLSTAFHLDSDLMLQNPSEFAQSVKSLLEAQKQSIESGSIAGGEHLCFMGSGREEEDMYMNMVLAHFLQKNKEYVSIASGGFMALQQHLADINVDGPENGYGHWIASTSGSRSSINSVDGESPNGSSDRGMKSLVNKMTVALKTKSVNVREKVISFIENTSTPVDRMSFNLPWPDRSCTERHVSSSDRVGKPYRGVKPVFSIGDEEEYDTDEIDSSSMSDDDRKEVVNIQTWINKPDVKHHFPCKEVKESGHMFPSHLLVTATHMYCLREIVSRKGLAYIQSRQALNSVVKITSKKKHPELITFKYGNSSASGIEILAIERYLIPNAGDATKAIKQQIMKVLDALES
Chain of UniProt P07437 (P07437 whole entry, looked up): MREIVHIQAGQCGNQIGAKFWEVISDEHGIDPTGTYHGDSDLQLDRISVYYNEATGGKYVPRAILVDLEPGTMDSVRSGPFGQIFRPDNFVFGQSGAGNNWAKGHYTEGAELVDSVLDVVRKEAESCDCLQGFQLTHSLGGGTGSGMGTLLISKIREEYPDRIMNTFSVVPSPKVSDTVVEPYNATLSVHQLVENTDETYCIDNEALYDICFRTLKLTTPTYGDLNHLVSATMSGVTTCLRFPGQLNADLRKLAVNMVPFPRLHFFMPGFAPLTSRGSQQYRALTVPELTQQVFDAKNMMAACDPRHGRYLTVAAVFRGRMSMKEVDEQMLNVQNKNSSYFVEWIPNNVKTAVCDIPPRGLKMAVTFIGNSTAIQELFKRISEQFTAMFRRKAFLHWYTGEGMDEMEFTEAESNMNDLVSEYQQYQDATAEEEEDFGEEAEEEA
Chain of UniProt Q9H7E2 (Q9H7E2 whole entry, looked up): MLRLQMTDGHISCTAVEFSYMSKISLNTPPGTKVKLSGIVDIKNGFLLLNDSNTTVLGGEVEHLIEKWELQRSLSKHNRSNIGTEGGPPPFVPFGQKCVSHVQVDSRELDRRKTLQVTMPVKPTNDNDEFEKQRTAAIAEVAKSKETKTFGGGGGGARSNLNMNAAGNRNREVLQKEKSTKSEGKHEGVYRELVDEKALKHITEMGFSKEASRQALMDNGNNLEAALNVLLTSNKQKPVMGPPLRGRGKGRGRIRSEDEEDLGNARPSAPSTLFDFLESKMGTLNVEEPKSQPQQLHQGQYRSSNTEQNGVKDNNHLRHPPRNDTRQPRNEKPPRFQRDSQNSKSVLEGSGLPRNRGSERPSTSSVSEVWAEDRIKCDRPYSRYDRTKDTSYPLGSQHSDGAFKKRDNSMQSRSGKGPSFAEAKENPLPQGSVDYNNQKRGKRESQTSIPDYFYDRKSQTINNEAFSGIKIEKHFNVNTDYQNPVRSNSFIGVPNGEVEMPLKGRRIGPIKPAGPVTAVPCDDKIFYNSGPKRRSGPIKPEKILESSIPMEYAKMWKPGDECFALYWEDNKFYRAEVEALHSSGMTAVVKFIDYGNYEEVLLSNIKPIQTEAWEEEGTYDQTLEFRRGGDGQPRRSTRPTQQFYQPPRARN
Chain of UniProt Q92547 (Q92547 whole entry, looked up): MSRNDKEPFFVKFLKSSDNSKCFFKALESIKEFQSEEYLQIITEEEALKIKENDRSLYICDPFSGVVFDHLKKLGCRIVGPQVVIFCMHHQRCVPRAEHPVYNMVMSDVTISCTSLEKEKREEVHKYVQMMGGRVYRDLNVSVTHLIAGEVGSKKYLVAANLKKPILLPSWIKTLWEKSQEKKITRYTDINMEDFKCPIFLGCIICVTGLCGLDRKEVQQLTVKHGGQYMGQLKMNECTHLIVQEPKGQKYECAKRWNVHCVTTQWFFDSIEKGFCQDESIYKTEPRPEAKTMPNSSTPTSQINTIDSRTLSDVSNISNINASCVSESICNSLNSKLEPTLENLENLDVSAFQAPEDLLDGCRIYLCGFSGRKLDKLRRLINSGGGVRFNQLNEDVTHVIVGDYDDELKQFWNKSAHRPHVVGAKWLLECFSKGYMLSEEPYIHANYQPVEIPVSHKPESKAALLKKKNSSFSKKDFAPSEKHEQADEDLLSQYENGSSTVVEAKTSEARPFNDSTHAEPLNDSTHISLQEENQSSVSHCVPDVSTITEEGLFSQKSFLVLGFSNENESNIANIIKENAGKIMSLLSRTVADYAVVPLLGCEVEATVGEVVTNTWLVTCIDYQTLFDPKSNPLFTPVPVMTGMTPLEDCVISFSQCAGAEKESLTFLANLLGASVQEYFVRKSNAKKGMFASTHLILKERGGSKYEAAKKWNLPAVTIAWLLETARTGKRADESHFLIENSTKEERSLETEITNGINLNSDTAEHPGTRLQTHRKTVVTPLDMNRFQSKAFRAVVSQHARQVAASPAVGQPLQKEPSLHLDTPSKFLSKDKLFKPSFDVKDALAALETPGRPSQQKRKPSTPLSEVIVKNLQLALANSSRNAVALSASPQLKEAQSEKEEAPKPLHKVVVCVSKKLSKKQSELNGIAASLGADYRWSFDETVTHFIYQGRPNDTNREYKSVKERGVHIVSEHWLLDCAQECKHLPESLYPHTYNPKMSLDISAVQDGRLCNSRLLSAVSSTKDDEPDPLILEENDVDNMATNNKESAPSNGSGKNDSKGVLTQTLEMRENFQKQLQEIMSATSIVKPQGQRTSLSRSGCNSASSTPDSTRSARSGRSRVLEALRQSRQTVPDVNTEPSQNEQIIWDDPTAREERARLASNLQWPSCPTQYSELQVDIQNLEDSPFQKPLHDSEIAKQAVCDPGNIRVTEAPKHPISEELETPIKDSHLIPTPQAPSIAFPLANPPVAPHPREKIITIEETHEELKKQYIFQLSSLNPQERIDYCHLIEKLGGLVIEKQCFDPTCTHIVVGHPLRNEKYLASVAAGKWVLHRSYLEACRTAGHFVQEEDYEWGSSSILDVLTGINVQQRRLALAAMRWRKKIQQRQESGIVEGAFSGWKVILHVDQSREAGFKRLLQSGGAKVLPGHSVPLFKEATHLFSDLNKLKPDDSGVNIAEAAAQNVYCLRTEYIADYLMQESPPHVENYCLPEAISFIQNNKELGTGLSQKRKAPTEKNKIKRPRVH
Chain of UniProt Q5JUR7 (Q5JUR7 whole entry, looked up): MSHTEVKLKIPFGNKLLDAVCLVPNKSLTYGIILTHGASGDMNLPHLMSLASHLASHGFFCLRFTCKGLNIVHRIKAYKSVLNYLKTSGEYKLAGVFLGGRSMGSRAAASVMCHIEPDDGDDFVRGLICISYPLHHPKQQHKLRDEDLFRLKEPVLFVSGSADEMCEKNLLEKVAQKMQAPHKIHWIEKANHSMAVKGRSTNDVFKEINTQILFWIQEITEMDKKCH
Chain of UniProt Q6IPR3 (Q6IPR3 whole entry, looked up): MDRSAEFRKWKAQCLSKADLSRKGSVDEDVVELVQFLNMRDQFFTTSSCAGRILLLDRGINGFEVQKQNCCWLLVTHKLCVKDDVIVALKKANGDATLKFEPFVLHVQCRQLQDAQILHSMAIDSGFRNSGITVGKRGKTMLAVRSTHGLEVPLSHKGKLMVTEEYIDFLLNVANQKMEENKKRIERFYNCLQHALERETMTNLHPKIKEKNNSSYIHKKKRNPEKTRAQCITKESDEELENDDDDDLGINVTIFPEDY
Chain of UniProt Q8N0Z6 (Q8N0Z6 whole entry, looked up): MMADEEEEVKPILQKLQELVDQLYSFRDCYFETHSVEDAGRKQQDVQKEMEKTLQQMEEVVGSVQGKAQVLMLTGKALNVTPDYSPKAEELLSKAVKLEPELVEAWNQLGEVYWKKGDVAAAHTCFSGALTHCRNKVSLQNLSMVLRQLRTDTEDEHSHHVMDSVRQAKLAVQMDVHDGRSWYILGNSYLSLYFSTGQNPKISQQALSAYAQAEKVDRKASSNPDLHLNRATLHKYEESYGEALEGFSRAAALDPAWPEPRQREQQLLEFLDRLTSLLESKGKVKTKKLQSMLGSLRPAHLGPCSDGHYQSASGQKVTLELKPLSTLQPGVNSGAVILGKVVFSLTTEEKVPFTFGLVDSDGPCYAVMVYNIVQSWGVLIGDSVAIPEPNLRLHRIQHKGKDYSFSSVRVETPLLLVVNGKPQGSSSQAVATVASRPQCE
Chain of UniProt Q01085 (Q01085 whole entry, looked up): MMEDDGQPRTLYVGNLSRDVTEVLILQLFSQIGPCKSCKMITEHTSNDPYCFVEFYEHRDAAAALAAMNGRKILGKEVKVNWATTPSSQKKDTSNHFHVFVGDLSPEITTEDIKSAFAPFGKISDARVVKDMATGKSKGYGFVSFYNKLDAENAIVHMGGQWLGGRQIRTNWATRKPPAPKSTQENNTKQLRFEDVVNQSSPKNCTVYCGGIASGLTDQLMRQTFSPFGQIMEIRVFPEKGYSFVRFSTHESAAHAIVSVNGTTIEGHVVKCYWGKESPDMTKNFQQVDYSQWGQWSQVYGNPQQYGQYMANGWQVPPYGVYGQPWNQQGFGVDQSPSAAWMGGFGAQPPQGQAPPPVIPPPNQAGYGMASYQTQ
Chain of UniProt O75865 (O75865 whole entry, looked up): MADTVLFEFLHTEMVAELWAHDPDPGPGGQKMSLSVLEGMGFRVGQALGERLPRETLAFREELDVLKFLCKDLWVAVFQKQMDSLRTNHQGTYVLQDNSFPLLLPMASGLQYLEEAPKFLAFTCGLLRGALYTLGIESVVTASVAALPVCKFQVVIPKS

Compound in this assay: c1ccc([C@@H]2C[C@H]2NC2CCNCC2)cc1
The experiment in a line: log2 fold change, soluble protein after heating vs DMSO (PISA); higher = thermal stabilisation; K562 lysate, 10 uM; active = over 0.2 and 3.5 SD of the protein, either way, in both replicates (recomputed). The method, boiled down:
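K562 pellets were dounce-homogenised in PBS pH 7.4 containing 1 mM MgCl2, and the crude extract, at 1 mg/mL protein, was exposed to 10 μM compound for 30 min. Aliquots were heated for 3 min across 48°C-58°C, pooled, brought to 0.5% NP-40 at 4°C and spun at 21,000xg for 90 min, with the supernatant taken as soluble protein. TMTpro 16plex LC-MS/MS with equalised channel sums quantified that protein. Values are log-two fold changes in thermal stability relative to solvent controls, taken from duplicates.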
For UFSP2 (UniProt Q9NUQ7), the log2 fold change is 0.022.
The result for TOPBP1 (UniProt Q92547) reads 0.099.
For UBR3 isoform 4 (UniProt Q6ZT12) the value was 0.076.
Regarding TBC1D23 (UniProt Q9NUY8), the log2 fold change was -0.024.
Take TBC1D2B (UniProt Q9UPU7): the log2 fold change was -0.008.
With TMEM87B (UniProt Q96K49), the log2 fold change was 0.038.
For TNIK isoform 4 (UniProt Q9UKE5) the value was -0.076; for TLK2 isoform 2 (UniProt Q86UE8), -0.075.
With TK1 (UniProt K7ERV3), the log2 fold change was -0.037.
For TTF2 (UniProt Q9UNY4) the value was 0.003; for TTC12 isoform 2 (UniProt Q9H892), 0.058.
Regarding TIAL1 isoform 2 (UniProt Q01085), the log2 fold change was -0.021.
For TUBB (UniProt P07437), the log2 fold change is -0.001.
Regarding TRIM11 (UniProt Q96F44), the log2 fold change was -0.001.
The result for TK1 (UniProt P04183) reads -0.116; that for TUBB4B (UniProt P68371), 0.049.
Turning to TDRD3 isoform 3 (UniProt Q9H7E2), the log2 fold change is -0.01.
Turning to TTMP isoform 3 (UniProt Q5BVD1), the log2 fold change is -0.498.
Take TRIM23 (UniProt P36406): the log2 fold change was -0.275.
For TGFBRAP1 (UniProt Q8WUH2), the log2 fold change is -0.014.
Take TPM4 (UniProt P67936): the log2 fold change is -0.04.
On to TRIP12 isoform 2 (UniProt Q14669), for which the log2 fold change was 0.062.
Take TRAPPC6A isoform 2 (UniProt O75865): the log2 fold change was 0.014.
Turning to TPP2 (UniProt P29144), the log2 fold change is 0.025.
The result for TYW3 (UniProt Q6IPR3) reads -0.067; that for TPM3 (UniProt P06753), 0.057.
TBC1D8B (UniProt Q0IIM8): the log2 fold change is -0.101.
UBTF (UniProt P17480): the log2 fold change was 0.069.
As to TTL (UniProt Q8NG68), the log2 fold change is 0.104.
Regarding TEX30 (UniProt Q5JUR7), the log2 fold change was -0.038.
Consider UCHL5 (UniProt Q5LJA9), for which the log2 fold change is 0.133.
For TMPO (UniProt P42166), the log2 fold change is 0.059.
On to TRIM33 isoform 2 (UniProt Q9UPN9), for which the log2 fold change is 0.005.
TRIP13 (UniProt Q15645): the log2 fold change was 0.049.
UBXN2B (UniProt Q14CS0): the log2 fold change was 0.014.
Consider TUBGCP3 (UniProt Q96CW5), for which the log2 fold change is 0.037.
On to UBE2H (UniProt P62256), for which the log2 fold change is 0.095.
With TUBGCP2 isoform 4 (UniProt Q9BSJ2), the log2 fold change was 0.097.
For the target TRAF2 isoform 2 (UniProt Q12933), the log2 fold change is -0.015.
Take TTC5 (UniProt Q8N0Z6): the log2 fold change was 0.002.
